Screening results (PubChem)
NPSR antag – qHTS Assay for Antagonists of the Neuropeptide S Receptor: cAMP Signal Transduction; Q6W5P4; CHO-NPSR cells, cAMP TR-FRET, antagonist mode; Potency, µM (doses to about 38.3 µM), inactives show top-dose activity change, negative = inhibition, actives largely listed as inhibitors; 220,000 tested, 1% active; note: potency is the fitted concentration of half-maximal effect; % is set by controls: 0 for no effect and ±100 for the full control effect; nearly all actives have a fitted effect of over 50% in size
PKM2 act – qHTS Assay for Activators of Human Muscle isoform 2 Pyruvate Kinase. Pyruvate kinase PKM (Homo sapiens), P14618. purified PKM2, Kinase-Glo ATP luminescence, activation; response scale: 0% is enzyme alone, no compound. Potency, µM (doses to about 57.5 µM), without a hit: at the highest dose activation, most hits filed as activators. 260,000 tested, 0.34% active. AID 1631, 2009; note: potency is the fitted concentration of half-maximal effect; % is set by controls: 0 for no effect and ±100 for the full control effect; nearly all actives have a fitted effect of over 55% in size
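Kinase-Glo luminescence reports ATP generated from ADP (0.1 mM) and PEP (0.5 mM) by purified hPK-M2 after 1 h at room temperature, pH 7.2 imidazole buffer; intermediate enzyme activity allows detecting inhibitors and activators.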
IL-2 act – qHTS of IL-2 Activators; activation, % (series mostly up to about 46 µM); IL-2 activation reporter assay, cell-based qHTS; stimulated with anti-CD3/CD4/CD28 beads; in transgenic mouse T cells; 360,000 tested, 0.065% active; in the data active = activation above about 50%; inconclusive = mostly about 30% to 49%; note: 0% is about no effect
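Unstimulated transgenic mouse T cells preincubated 60 min with compound, then stimulated with anti-CD3/anti-CD4-coated beads plus anti-CD28 for 18 h at 37 degrees C. IL-2 response read as EGFP and DsRed fluorescence by plate cytometry.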
ClpP mod – qHTS Assay for Activators of ClpP | ATP-dependent Clp protease proteolytic subunit (Bacillus subtilis (strain 168)), P80244 | purified B. subtilis ClpP, FRET peptide cleavage, 20 min | Potency, µM (top dose mostly 57.5 µM), for inactives: at the top dose activity change, negative = active | 340,000 tested, 1.9% active | AID 651965, 2013; active = well fitted falling curve with a large enough effect; inconclusive = small, poorly fitted or top-dose-only effect; inactive = no such curve, though single readings can be large or run the other way; note: potency is the fitted concentration of half-maximal effect; the source files actives as falling curves though it sought activators and does not explain the sign; nearly all actives have a fitted effect of over 65% in size
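ClpP 10 microg/mL final, pH 8 Tris/KCl buffer with BSA, glycerol, Tween-20; compound pinned in; FRET-FV substrate; RT 20 min; Ex320/Em430; ΔFRET vs ADEP 5.8 microM, DMSO, no enzyme.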
* hit, by the source's call; ? = inconclusive; nt = not tested or not shown; [ ] = dose if it differs, or a comment. Only some compounds are listed: those with a hit (about 2% of all), similar ones and a draw of the others. Unless noted, calls come from the whole dose curve; as a rule, active = well fitted curve in the direction sought with a large enough effect; inconclusive = small, poorly fitted or top-dose-only effect, or another doubt; inactive = no such curve, though single readings can be large; an effect the other way counts as inactive or inconclusive.

SMILES	NPSR antag	PKM2 act	IL-2 act	ClpP mod
Cc1c(NC(=O)COC(=O)Cc2ccc(Br)cc2)c(=O)n(-c2ccccc2)n1C	nt	nt	0	0%
CCCCN1CC(COCc2ccccc2)Oc2cccc(N3CCCC3)c2S1(=O)=O (stereo unspecified)	nt	nt	-1	?
Cc1nn(-c2ccc(Cl)cc2)c(=O)c2ccccc12	-33%	1%	0	0%
Cc1c(C(=O)Nc2ccc3oc(-c4cccnc4)nc3c2)oc2ccccc12	2%[46.1 µM]	-7%	-2	8.9µM*
CC(C)n1c(O)c(N=Nc2ccc(Cl)nn2)c2ccccc21	-3%	8%	88*	-1%
Cc1ccc(-n2nc(CO)c(C(=O)NCc3ccccn3)n2)cc1C	nt	nt	nt	-5%
COc1cc(N2C(=O)C=CC2=O)ccc1N1C(=O)C=CC1=O	nt	nt	-7	-1%
COc1ccc(-n2c(-c3cccc(C)c3[N+](=O)[O-])n[nH]c2=S)cc1	-5%[46.1 µM]	11µM*	2	-2%
CCOC(=O)/C(=C/c1ccc(OC(F)F)cc1)C1=Nn2c(nnc2-c2ccc(Cl)cc2)SC1	nt	nt	-1	nt
CCSc1nc2ccccc2n1C(=O)/C=C/c1ccc(OC)c(OC)c1	-59%	1%	0	14µM*
COc1cc(SC#N)ccc1N=Cc1c(C)[nH]n(-c2ccc(Cl)cc2)c1=O	?	-11%	3	2%
Cc1ccc(C)c(Oc2cc(F)nc(N)n2)c1	nt	nt	17	18µM*
COc1ccccc1C(C)NCC(=O)Nc1ccccc1C(F)(F)F (stereo unspecified)	-11%	-14%	0	18µM*
Clc1cccc(Cl)c1CNC1CCCC1	?	-17%	104*	4%
Cc1ccc(-c2cc(-c3ccc(C)o3)nc(N)c2C#N)cc1	?	?	-1	22µM*
COc1ccc(Br)cc1CN(C)CC(=O)Nc1cccc(S(=O)(=O)N2CCCC2)c1	nt	nt	-1	nt
CC1CCN(S(=O)(=O)c2c[nH]c(=O)[nH]c2=O)CC1	nt	nt	0	nt
COc1cccc(CNS(=O)(=O)c2cn(C)cn2)c1	23%[46.1 µM]	3%	-4	14µM*
Cc1c(C(=O)Nc2cccc(C(F)(F)F)c2)oc2ccc(S(=O)(=O)N(C)C3CCCCC3)cc12	nt	nt	nt	-7%
CCOC(=O)C1CCCN(C(=O)CCC(=O)Nc2ccc3nc(N4CCOCC4)cc(C)c3c2)C1 (stereo unspecified)	-7%[46.1 µM]	1%	0	8.9µM*
Cc1ccccc1Nc1c(-c2c[nH]c3ccccc23)nc2ccccn12	nt	nt	nt	4%
CCC(CC)NC(=O)Cc1ccc(S(=O)(=O)N2CCOCC2)s1	-4%[46.1 µM]	-3%	-2	-15%
C/C=C\C=C/C(=O)Nc1cccc(C2=NOC3(C2)C[C@@H](C(N)=O)N(C(=O)c2ccc(Cl)cc2)C3)c1 (stereo partly specified)	-3%	?	0	-1%
Cc1cc(=O)oc2c(C)c(OCC(=O)N(C)C)ccc12	-1%[46.1 µM]	-9%	0	16µM*
O=C(Nc1ccc2cn[nH]c2c1)c1c(Cl)cccc1Cl	-10%[46.1 µM]	2%	-3	-13%
SMILES	NPSR antag	PKM2 act	IL-2 act	ClpP mod
O=C(C(c1ccccc1)c1ccccc1)N1CCN(Cc2ccco2)CC1	-3%[46.1 µM]	5%	3	-3%
Cc1cc2nnc(SC(C)C)n2c2ccccc12	1%[46.1 µM]	1%	0	28µM*
CCCCC(=O)NCc1ccc(Cl)cc1	11%	2%	1	20µM*
N#Cc1ccc2ccn(CC(=O)NC3CCCCCC3)c2c1	-13%[46.1 µM]	8%	-2	?
COc1ccc(N2C(=O)CCC(C(=O)N3CCCCC3)C2c2ccc(F)cc2)cc1 (stereo unspecified)	-12%[46.1 µM]	-3%	0	13µM*
CC(C)Cn1cc(C(=O)NCCCN2CCCC2=O)c2c3ccccc3n(C)c2c1=O	-10%[46.1 µM]	1%	2	16µM*
O=C(Cn1nc(Cl)nc1Cl)c1cc2ccccc2oc1=O	-26%[46.1 µM]	-2%	-1	28µM*
O=C(O)CCCNc1ccc(S(=O)(=O)Nc2ccccc2C(=O)O)cc1C(=O)O	-4%[46.1 µM]	-27%	-2	16µM*
COc1cc(NC(=O)c2ccno2)cc(C(=O)Nc2cccc(C(F)(F)F)c2)c1	-24%	-1%	0	0%
CCCC(C)NC(=O)CN1C(=O)c2cccc3cccc1c23 (stereo unspecified)	nt	-1%	0	22µM*
CCOC(=O)C1=C(C)Nc2sc(C(=O)c3ccc(F)cc3)c(N)c2C1c1ccc(C(=O)OC)cc1 (stereo unspecified)	-18%	-13%	-1	1%
COc1ccc(-c2cc(C(F)(F)F)nc(SCCC(=O)NCc3ccccc3)n2)cc1	-15%[46.1 µM]	1%	0	13µM*
O=C(Nc1nc2ccc(Cl)cc2s1)c1cccc(N2C(=O)CCC2=O)c1	nt	nt	-4	35µM*
O=C(COc1ccc(F)cc1)Nc1nnc(-c2ccncc2)s1	-8%[46.1 µM]	-2%	-2	25µM*
Clc1ccc(NCn2cncn2)nc1	4%[46.1 µM]	0%	0	?
CCCCCn1nc(C)c(/C=N/NC(=O)c2ccoc2C)c1C	-9%[46.1 µM]	-22%	-2	0%
Cc1ccc(-c2nnc(-c3ccc(NC(=O)c4ccco4)cc3)o2)cc1	-21%[46.1 µM]	-3%	3	32µM*
CCOc1ccc(OCCC(=O)NNC(=O)c2ccncc2)cc1	nt	nt	0	7.9µM*
O=C(c1ccccc1)c1coc2c1C(=O)c1ccccc1C2=O	?	-21%	2	nt
Cc1ccc(C(=O)Nc2ccc3c(c2)C(=O)N(CC2CCCO2)C3=O)cc1 (stereo unspecified)	nt	-3%	-1	0%
CCS(=O)(=O)c1ccccc1C(=O)Nc1ccc(-c2nc3ccccc3s2)cc1	nt	nt	nt	5%
Cc1nc2ccc(C(=O)Nc3cccc(OCC(=O)N(C)C)c3)cn2c1N(C)CC1CCCCC1	nt	nt	-1	2%
COc1ccc(OCC(=O)OC2CCN(C)CC2)cc1	2%[46.1 µM]	4%	0	16µM*
O=C(NCCCNC(=O)c1cncc(O)c1)c1cncc(O)c1	30%	6%	0	nt
COc1cc(C=O)ccc1OCC(=O)Nc1cccc(S(=O)(=O)N(C)c2ccccc2)c1	nt	nt	-2	-1%
SMILES	NPSR antag	PKM2 act	IL-2 act	ClpP mod
CN(C)S(=O)(=O)c1ccc(Nc2nc(C3CC3)nc3c2nnn3Cc2ccccc2Cl)cc1	-39%	4%	0	32µM*
O=C1/C(=C/N(C(=O)c2ccco2)c2ccc(Cl)cc2)Sc2ccccc21	-2%	-3%	0	10µM*
COc1ccccc1Oc1nc(-c2ccccc2)cc(C)c1S(C)(=O)=O	?	2%	-3	25µM*
CCCCNC(=O)CCCCCn1c(=O)[nH]c2cc(OC)c(OC)cc2c1=O	-21%[46.1 µM]	-4%	-4	28µM*
Cc1cccc(-n2ncc3c(NCCCN4CCCC4=O)ncnc32)c1	-17%[46.1 µM]	4%	-2	28µM*
Cc1ccc(NC(=O)c2c([N+](=O)[O-])cnn2C)cc1C	nt	-1%	2	0%
